Assay results published in PubChem BioAssay (Tox21).
“And” between values parts separate entries of the source, which are not always exact repeats. Equal values may be shown once. Inconclusive results are not listed. Where a call stands in place of a potency, no number is given. The source holds several records for some structures; these can differ, active in one and inactive in another. The source made the active and inactive calls. Calls come from the whole dose curve; as a rule, active = well fitted inhibition curve with a large enough effect in the repeat runs; inconclusive = weak or mixed curves; inactive = no such curve, though single readings can be large or run the other way.

Target: Cytochrome P450 2D6 (Homo sapiens) (UniProt P10635)
Sequence (P10635 whole entry, looked up): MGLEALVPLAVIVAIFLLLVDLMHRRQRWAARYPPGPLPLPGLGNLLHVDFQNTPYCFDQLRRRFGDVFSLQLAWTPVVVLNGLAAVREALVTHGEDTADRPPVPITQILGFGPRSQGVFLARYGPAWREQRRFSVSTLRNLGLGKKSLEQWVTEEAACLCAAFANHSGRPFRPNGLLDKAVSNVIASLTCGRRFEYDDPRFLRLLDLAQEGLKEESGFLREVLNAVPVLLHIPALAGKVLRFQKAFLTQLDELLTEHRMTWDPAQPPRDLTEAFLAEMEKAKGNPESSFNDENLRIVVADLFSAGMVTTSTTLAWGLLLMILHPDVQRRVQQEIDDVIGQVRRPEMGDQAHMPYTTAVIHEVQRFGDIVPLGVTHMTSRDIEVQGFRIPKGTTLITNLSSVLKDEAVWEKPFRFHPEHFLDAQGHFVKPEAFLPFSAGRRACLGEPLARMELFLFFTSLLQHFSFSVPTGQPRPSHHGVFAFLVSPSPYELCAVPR
Test: Cytochrome P450 Family 2 Subfamily D Member 6 (CYP2D6) small molecule antagonists: luciferase reporter qHTS assay (AID 1671196); note: nearly all actives have a fitted effect of over 50% in size
Conditions: P450-Glo CYP2D6 enzyme assay, luciferin luminescence, 1 h; series mostly up to 115 µM
From the text: U.S. Tox21 Program National Center for Advancing Translational Sciences [NCATS] U.S. Environmental Protection Agency [EPA] National Institutes of Environmental Health Sciences [NIEHS] National Toxicology Program [NTP] U.S. Food and Drug Administration [FDA] Tox21 Assay Overview: Cytochrome P450 (CYP) enzymes are membrane-bound hemeproteins that play a key role in metabolism of drugs and xenobiotics. Evaluation of the effect of chemicals on CYP isozymes is useful to minimize the adverse drug reactions and toxicities in drug development process. Tox21 chemicals were tested for their effect on CYP enzyme activities by using P450-Glo (TM) screening systems (Promega Corporation, Madison, WI). These systems provide a luminescent method containing proluciferin substrates and are converted to luciferin products by CYP isozymes. The luciferin products formed are detected with a luciferin detection reagent, and the amount of light produced is proportional to CYP activity. P450-Glo (TM) CYP2D6 screening system (Catalog. No. V9890) was used to detect the compounds that interfere in CYP2D6 activity.
Tox21 Assay Protocol Summary: Two ul of enzyme-substrate mix was dispensed into medium binding white/solid 1536-well plates (Greiner Bio-One North America Inc., Monroe, NC) using a BioRaptr Flying Reagent Dispenser (FRD, Beckman Coulter, Brea, CA). […] The assay plates were incubated at room temperature for 10 min. Then 2 ul of NADPH regeneration solution was added to each well of the assay plates using an FRD and incubated at room temperature for 1 h. The reaction was stopped by adding 4 ul of detection reagent using an FRD and after 20 min incubation at room temperature the luminescence signal was measured using a ViewLux plate reader (Perkin Elmer, Shelton, CT). Data were expressed as relative luminescence units.
Potency is the fitted concentration of half-maximal effect.

Row | SMILES | Potency
1 | Nc1ccc2c(O)cc(S(=O)(=O)O)cc2c1 | 35.6 µM (active) and 71 µM (active)
2 | CN(C)C | inactive
3 | Cc1ccc2c(c1)C(=O)OC2=O | inactive and 6.33 µM (active)
4 | C=C[C@@]1(C)CC(=O)[C@]2(O)[C@@]3(C)[C@@H](O)CCC(C)(C)[C@@H]3[C@H](O)[C@H](OC(C)=O)[C@@]2(C)O1 | 63.3 µM (active) and inactive
5 | CCO[Si](CCCNC(N)=O)(OCC)OCC | inactive
6 | CC(=O)Oc1ccc(C(c2ccc(OC(C)=O)cc2)c2ccccn2)cc1 | 35.4 µM (active) and inactive
7 | CC(C)(C)c1cccc(C(C)(C)C)c1O | 39 µM (active) and inactive
8 | CC(=O)Nc1ccc2c(c1)Cc1cc(NC(C)=O)ccc1-2 | inactive
9 | CC(=O)OC(C)C | inactive
10 | O=C(O)CCCCCCCCCCCC(=O)O | 17.6 µM (active)
11 | [Na+] | inactive
12 | Oc1c(Cl)ccc(Cl)c1Cl | 71 µM (active)
13 | C=CCOC(=O)C(=C)C | inactive
14 | Clc1ccc(Sc2cc(Cl)c(Cl)cc2Cl)cc1 | inactive
15 | COCCOCCOCCO | inactive
16 | O=S1(=O)CCCO1 | inactive
17 | CC1(C)NC(=O)N(c2ccc([N+](=O)[O-])c(C(F)(F)F)c2)C1=O | inactive
18 | Cc1ccc(S(=O)(=O)O)cc1C | inactive
19 | C=CN1CCCC1=O | inactive
20 | FC(F)(F)C(Cl)Br (stereo not given) | inactive

Row | SMILES | Potency
21 | O=Cc1ccccc1C=O | inactive
22 | NCCN | 31.7 µM (active)
23 | Cc1ccc(C(C)(C)C)c(O)c1 | inactive
24 | O=[Se](O)O | inactive
25 | CC(=O)O[C@]1(C(C)=O)CC[C@H]2[C@@H]3C=C(C)C4=CC(=O)CC[C@]4(C)[C@H]3CC[C@@]21C | inactive
26 | [O-]/[N+](=N\O)c1ccccc1 | inactive
27 | CCCCCCC(C)O (stereo not given) | inactive
28 | O=C(O)CCCC(=O)O | 22 µM (active) and inactive
29 | CCCOCCO | inactive
30 | Cc1ccc(C(C)(C)C)cc1 | inactive
31 | CCC(Cc1c(I)cc(I)c(N)c1I)C(=O)O (stereo not given) | inactive
32 | C=CCNCC=C | inactive
33 | CCCCCCCCCCCCO | inactive
34 | CC(=O)[C@@]1(O)CC[C@H]2[C@@H]3C[C@H](C)C4=CC(=O)C=C[C@]4(C)[C@@]3(F)[C@@H](O)C[C@@]21C | inactive
35 | O=C1CCc2ccccc2O1 | inactive
36 | c1ccc2c(c1)[nH]c1ccccc12 | 39.2 µM (active) and inactive
37 | c1ccc2c(c1)ccc1cc3c(ccc4ccccc43)cc12 | inactive
38 | C=CC(=O)OCCCC | inactive
39 | C=C[Si](OCCOC)(OCCOC)OCCOC | 28.4 µM (active) and inactive
40 | Cc1ccc([N+](=O)[O-])c(C)c1 | inactive
